Laboratory results as given in PubChem BioAssay AID2551 (National Center for Advancing Translational Sciences (NCATS), 2010).
The campaign covered roughly 310,000 compounds. About 17,000 (5.5%) were called active. Roughly 11% stayed inconclusive and do not appear here. Calls follow the shape of the dose curve; as a rule, active = well fitted inhibition curve with a large enough effect; inconclusive = small, poorly fitted or top-dose-only effect, or effect the other way; inactive = no such curve, though single readings can be large or run the other way. This excerpt belongs to a sample that is enriched for actives.

molecular target: Nuclear receptor ROR-gamma (Mus musculus) (UniProt P51450); assay: qHTS for inhibitors of ROR gamma transcriptional activity; conditions: Drosophila S2 Gal4-RORgamma UAS-luciferase reporter, 20 h; series mostly up to 53.6 µM; also: nearly all actives have a fitted effect of over 60% in size
How it was run: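 Read-out: Photinus luciferase luminescence; inhibitors lower reporter signal. Insect Schneider cells with Gal4-ROR gamma fusion under metallothionein promoter, UAS reporter; 700 uM final copper sulfate induction, 20 hr, ambient temperature.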
% is scaled to controls: 0 for no effect and ±100 for the full control effect; potency is read from the fitted curve at half-maximal effect.

Nuclear receptor ROR-gamma (Mus musculus), sequence (P51450 whole entry, looked up, the tested form may be a part): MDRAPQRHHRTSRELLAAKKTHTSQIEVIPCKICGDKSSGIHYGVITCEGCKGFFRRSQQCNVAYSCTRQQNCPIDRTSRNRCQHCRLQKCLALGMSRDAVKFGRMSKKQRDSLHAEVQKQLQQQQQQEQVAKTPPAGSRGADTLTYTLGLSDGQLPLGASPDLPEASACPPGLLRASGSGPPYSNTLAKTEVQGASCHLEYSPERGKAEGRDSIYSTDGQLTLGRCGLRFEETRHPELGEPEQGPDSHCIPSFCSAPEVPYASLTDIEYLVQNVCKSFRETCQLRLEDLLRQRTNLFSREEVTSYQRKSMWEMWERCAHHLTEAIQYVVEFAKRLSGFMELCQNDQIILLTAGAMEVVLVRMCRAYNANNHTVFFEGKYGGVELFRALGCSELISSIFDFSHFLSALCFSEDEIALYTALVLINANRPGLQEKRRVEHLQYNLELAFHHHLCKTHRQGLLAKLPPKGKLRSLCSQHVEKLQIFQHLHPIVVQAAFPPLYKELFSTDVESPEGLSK

Potency, inactive:
COc1cc(/C=C2/C(=O)ON=C2C)ccc1OCc1cccc(F)c1, O=S(=O)(NCC1CC1)c1ccc(F)c(Cl)c1, C=CCc1c(C)nc2cc(-c3ccccc3)[nH]n2c1=O, COc1ccc(S(=O)(=O)N2CCOC2CNC(=O)C(=O)NCc2ccncc2)cc1OC (configuration not stated), CCN(C(=O)C1CCCN(c2nc(-c3ccc(OC)cc3)no2)C1)c1ccc(OC)cc1 (configuration not stated), COc1ccc(C)cc1Nc1nc(-c2c(C)[nH]c3ccccc23)cs1, Nc1nnnn1/N=C/c1cccc(Br)c1, Cc1ccc2c(c1)C(c1ccccc1)N(C(=O)c1ccc(F)cc1)CC(=O)N2 (configuration not stated), O=C(CN1CCCCCC1)Nc1ccc(S(=O)(=O)N2CCCCC2)cc1, CCCOc1cccc(C(=O)NCCCNC(=O)c2cccnc2)c1, COc1cc(/C=N/NC(=O)c2cc(C)n(-c3ccc(F)cc3)c2C)cc(OC)c1O, O=C(NCc1cccc(Cl)c1)C1CCN(c2nnc(N3CCCC3=O)s2)CC1, Cc1ccc(C)c(NC(=O)NNC(=O)c2ccc3ccccc3c2O)c1, C/C(=N\NC(=O)C(N)=O)c1ccc2c(c1)OCCO2, O=C(O)CCCn1c(=O)c2cccn2c2ccc(F)cc21, CCn1ccnc1CNC(=O)CC1C(=O)NCCN1CCCc1ccccc1 (configuration not stated), COc1ccccc1N1CCN(S(=O)(=O)c2ccc3c(c2)NC(=O)CS3)CC1, CC1CC(C)CN(c2ccc(S(=O)(=O)N3CCOCC3)cc2)C1 (configuration not stated), Cc1noc(C)c1C(=O)NCCc1ccc(S(N)(=O)=O)cc1, CN(Cc1nc2ccccc2c(=O)[nH]1)Cc1cc(=O)oc2ccc3ccccc3c12, COc1ccccc1NC(=O)c1ccc2nc(N3C(=O)CCC3=O)sc2c1, S=C(NCc1ccco1)Nc1ccc2c(c1)OCCO2, O=S(=O)(Cc1nnnn1-c1ccccc1)c1ccccc1, COc1ccc(NC(=O)/C(Cl)=C(/Cl)S(=O)Cc2ccc(C)cc2)cn1 (configuration not stated), Cc1ccc(C)c(N2CCN(C(=O)CCCn3c(=O)c4cccn4c4cccnc43)CC2)c1, Cc1cc(C)c(OCC(=O)N(Cc2cccs2)C2CCS(=O)(=O)C2)c(C)c1 (configuration not stated), COc1ccc(C2C3=C(CCCC3=O)N(CC(=O)O)C3=C2C(=O)CCC3)cc1, Cc1ccc(/C=N/NC(=O)Cn2nc(C)c(Br)c2C)o1, C[C@H](NC(=O)C1CC(=O)N(c2ccc3c(c2)OCO3)C1)C(=O)NCc1ccco1 (some centres not stated), O=C(Cc1ccc(Cl)c(Cl)c1)Nc1ccc(SC(F)F)cc1, COc1ccccc1CCNS(=O)(=O)c1cc2c3c(c1)C(C)C(=O)N3CCC2 (configuration not stated), CCOC(=O)c1ccc(NC2Nc3cc(C)nn3S2)cc1 (configuration not stated), CCOc1ccc(NS(=O)(=O)c2ccc(C)c(C(N)=O)c2)cc1, CC(=O)N(Cc1cc(=O)[nH]c2ccccc12)c1ccc(C)cc1C, Clc1ccc(CSc2nnc(/C=C/c3ccccc3)o2)c(Cl)c1, Cc1[nH]c2ccccc2c1C(=O)COC(=O)C(C)C, COC(=O)c1ccc(OC(=O)c2cnccn2)cc1, CCNCc1cc2cc(C)ccc2[nH]c1=O, CCOc1ccc(NC(=S)N2CCC(N(C)CC3CCCO3)CC2)cc1 (configuration not stated), O=C(NC1CCN(Cc2ccccc2)CC1)c1cc(Br)c(Br)[nH]1, CC(C)c1ccc(NC(=O)Cn2ncc3ccccc32)cc1, O=C(CSc1nc2ccccc2o1)N/N=C/c1ccccc1C(=O)O, CCOc1ccc(NC(=O)C2CCN(C(=O)N3CCOc4ccccc43)CC2)cc1, CC(=O)NCCn1c(SCC(=O)Nc2ccc(C)cc2)nc2ccccc2c1=O, CCOc1ccc(C(=O)Nc2cccc(SC)c2)cc1, C/C(=N\NC(=O)c1cccnc1)c1ccc(-c2ccccc2)cc1, O=C(N/N=C/c1cccc(OC(=O)c2ccc([N+](=O)[O-])cc2)c1)c1cccnc1, O=C(NCCCn1ccnc1)c1ccccc1F, CCC(Cc1ccccc1)NS(=O)(=O)c1ccc2c(c1)NC(=O)CS2 (configuration not stated), CCn1c(SCC(=O)Nc2nc3ccc(OC)cc3s2)nnc1-c1ccoc1C, CC(=O)c1ccc(N2CCN(C(=O)C3CCN(S(=O)(=O)c4ccc5c(c4)CC(C)N5C(=O)C4CC4)CC3)CC2)cc1 (configuration not stated), COc1ccc(S(=O)(=O)N2CCC(C(=O)N3CCCC3)CC2)cc1C

Potency, active:
CCCCCCC(=O)N(O)C1CC(=O)N(c2ccccc2)C1=O (configuration not stated) 2.82 µM, O=C(NC(=S)Nc1cc(C(F)(F)F)ccc1N1CCOCC1)c1ccc(-c2cccc(Cl)c2)o1 10 µM, CC(C)/C=N/NC(=O)c1cc(Br)ccc1O 10 µM, Fc1cc(F)c2nc(Nc3nc4c(F)cccc4s3)sc2c1 3.98 µM, COc1ccc(CC(=O)N/N=C(\C)c2ccccn2)cc1 7.08 µM, C=CCn1c(C23CC4CC(CC(C4)C2)C3)n[nH]c1=S 2.82 µM, COc1cccc(CNC(=O)Cc2csc(Nc3nc(=S)[nH]c4ccccc34)n2)c1 6.31 µM, Cc1ccc(/C=N/NC(=O)c2cc3ccccc3cc2O)o1 1.41 µM, CN(NS(=O)(=O)c1cccs1)c1ncc(C(F)(F)F)cc1Cl 5.62 µM, COc1ccc(N2CCC(CNC(=S)Nc3c(C)cccc3C)C2)cc1 (configuration not stated) 0.891 µM, Cc1ccc(C(=O)NC(=S)Nc2ccc(N3CCOCC3)cc2)cc1 6.31 µM, COc1ccc(Cn2c(=O)cc(C)[nH]c2=S)cc1 11.2 µM, Cc1onc(-c2ccccc2)c1C(=O)NNC(=S)NC(=O)c1ccc(F)cc1 3.98 µM, COCCCNC(=S)NCCNc1nc2cc(C)c(C)cc2cc1C#N 15.8 µM

Activity change, negative = inhibition, inactive:
COc1ccccc1N1CCN(/N=C/c2ccc(O)cc2O)CC1 -15.8% [at 1.91 µM]
